The panel holds about 79,000 compounds, 15% with a hit somewhere; the sample as a whole holds those more often. Unmarked numbers belong to inactive results. No stated cut-off is given here; in the data, active means growth inhibition above about 70%; inactive means the rest.

One test is described as follows: NCI Yeast Anticancer Drug Screen. Data for the rad50 strain (AID 155).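 Further: 0% = growth of vehicle-only cultures of the same strain.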 Conditions: S. cerevisiae rad50 strain growth inhibition; at 50.0 µM; hits give high values. A digest of the protocol:
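Relative growth inhibition (compound vs vehicle) was measured in yeast with a defined repair-gene alteration.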
For the compound `[N-]=[N+]=NC1(Cc2ccccc2)C(=O)Nc2ccccc2C1=O` (stereo not given), the growth inhibition is 0.8%.
In the case of `CCc1ccccc1NC(=O)CCl`, the growth inhibition is 9.15%.
Regarding `O=S1(=O)c2ccccc2NC(c2ccc3ccccc3c2)CC1c1ccccc1F` (stereo not given), the growth inhibition is -25.3%.
As for `C/C(=N\N=C(/C)c1cccc2ccccc12)c1cccc2ccccc12`, the growth inhibition was -8.9%.
Still for that read-out and setting: in the case of `C=CCC[P+](c1ccccc1)(c1ccccc1)c1ccccc1` it was 37.2%; in that of `CCOC(=O)/C(C#N)=C\N(C)C`, 8.75%.
With `Cc1cccc(OCC(O)CN(Cc2ccsc2)c2ccccn2)c1` (stereo not given), the growth inhibition is 18.4%.
On to `COc1ccc(C(=O)C(c2ccc(OC)cc2)C2(O)C(=O)Nc3ccc([N+](=O)[O-])cc32)cc1` (stereo not given), for which the growth inhibition was -7.65%.
For `CC12CCC(C1)C(C)(C)/C2=N\O` (stereo not given), the growth inhibition was -16.2%.
Turning to `COC(=O)C1C(=O)CC2CCCCC21` (stereo not given), the growth inhibition is 2.75%.
`CCSC1OC(C(COC(C)=O)OC(C)=O)C(OC(C)=O)C1NC(=O)OCc1ccccc1` (stereo not given): the growth inhibition is -0.05%.
Regarding `O=C(O)/C=C/C=C/c1ccc(Cl)cc1`, the growth inhibition was 7.25%.
As for `COC1(C)CNCC(C)(C)NC(=O)C(C)(OC)CNCC(C)(C)NC1=O` (stereo not given), the growth inhibition was -10.9%.
As for `[N-]=[N+]=CC(=O)C1OC1c1ccc(Br)cc1` (stereo not given), the growth inhibition is 11.8%.
As for `CCOC(CSc1cc(C)c2ccccc2n1)OCC`, the growth inhibition is 14.1%.
For `NNC(=O)C(=O)N/N=C1/CCCC1C(=O)CCC(=O)Nc1ccc(Cl)cc1` (stereo not given), the growth inhibition is -4%.
Regarding `C/C(=N/O)C1c2ccccc2Cc2ccccc21`, the growth inhibition is -11.5%.
Regarding `Cc1cc(=O)c2cc(Br)cc(Br)c2[nH]1`, the growth inhibition was 11.8%.
As to `N#CCCN(Cc1ccccc1)CN1C(=O)c2ccccc2C1=O`, the growth inhibition was 8.75%.
Turning to `CNCCCCCNC`, the growth inhibition is -7%.
Turning to `O=C1c2ccccc2C(=O)c2c1oc1c2ccc2ccccc21`, the growth inhibition was -8.15%.
For the compound `CCC1(C)CC(=O)N(C/C=C(\C)CCC(=O)O)C(=O)C1`, the growth inhibition is -3.35%.
Same read-out and setting: then `O=c1[nH]ncc2ccc([N+](=O)[O-])cc12`, with 6.45%; and `O=C(O)c1ccccc1P(=O)(O)c1ccccc1`, with -13%; and `CC(CO)(CO)N1C(=O)c2cccc3cc([N+](=O)[O-])cc(c23)C1=O`, with 31.4%.
Regarding `CCCCC(CC)CSCCOC(C)OCCSCC(CC)CCCC` (stereo not given), the growth inhibition is 34.3%.
Regarding `CC(C)CCC[C@@H](C)[C@H]1CC[C@H]2[C@@H]3CC=C4C[C@@H](OC(=O)c5cccc6c(=O)c7ccccc7[nH]c56)CC[C@]4(C)[C@H]3CC[C@]12C`, the growth inhibition was 12.8%.
`[Mn+2].[NH-]CC(=O)NC(Cc1ccccc1)C(=O)O.[NH-]CC(=O)NC(Cc1ccccc1)C(=O)O` (stereo not given): the growth inhibition is -15.5%.
In the case of `O=C(C/C(=N\NC(=O)C[n+]1ccccc1)C(=O)Nc1nc2ccc([N+](=O)[O-])cc2s1)CC(c1ccccc1)c1c(O)c2ccccc2oc1=O` (stereo not given), the growth inhibition is 3.65%.
In the case of `C1CCC(C2CCCC[N-]2)[N-]C1.C1CCC(C2CCCC[N-]2)[N-]C1.O=C(O)C(=O)O.[Ru+4]` (stereo not given), the growth inhibition is 31.8%.
Regarding `COc1cccc(/S(C)=N/S(=O)(=O)c2ccc(C)cc2)c1` (stereo not given), the growth inhibition was -11.2%.
Same read-out and setting: in the case of `N#CCc1nc(-c2cc3ccccc3oc2=O)cs1` it was 31.4%.
On to `CC(=O)C1CC=C(C)CC1` (stereo not given), for which the growth inhibition is -6.8%.
Still for that read-out and setting: in the case of `CCS(=O)(=O)C(S(C)(=O)=O)S(=O)(=O)C(C)C` (stereo not given) it was -1.65%.
Turning to `CCC(C)C(=O)/C=C/c1ccccc1` (stereo not given), the growth inhibition was 14.2%.
As for `O=C1CCCCC1C(O)(C(F)(F)F)C(F)(F)Cl` (stereo not given), the growth inhibition was -20.4%.
For the compound `O=C(O)c1ccc(-c2nn[nH]n2)cc1`, the growth inhibition was -0.85%.
With `Cc1c(C(=O)CC(=O)C(=O)NC2C3CC4CC(C3)CC2C4)[n+](=O)c2ccccc2n1[O-]` (stereo not given), the growth inhibition is -11.1%.
As for `Cc1nc(N)nc(C)c1N=Nc1ccc(Cl)cc1Cl`, the growth inhibition is -0.75%.
On to `c1ccc(C2=NC3CCCCC3S2)cc1` (stereo not given), for which the growth inhibition is 2.95%.

A short description of a further test: NCI Yeast Anticancer Drug Screen. Data for the mec2-1 strain (AID 157). The following applies: S. cerevisiae mec2-1 strain, at 50.0 µM, hits give high values. A digest of the protocol:
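Yeast mec2-1 mutant treated with compound. Readout: growth inhibition vs vehicle controls.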
In the case of `[N-]=[N+]=NC1(Cc2ccccc2)C(=O)Nc2ccccc2C1=O` (stereo not given), the growth inhibition was -10.1%.
As to `CCc1ccccc1NC(=O)CCl`, the growth inhibition is 0.3%.
On the same count and under the same terms, in the case of `O=S1(=O)c2ccccc2NC(c2ccc3ccccc3c2)CC1c1ccccc1F` (stereo not given) it was -28.1%; in that of `C/C(=N\N=C(/C)c1cccc2ccccc12)c1cccc2ccccc12`, -0.65%.
The same measure, in the same setting: then `C=CCC[P+](c1ccccc1)(c1ccccc1)c1ccccc1`, with 34.1%.
In the case of `CCOC(=O)/C(C#N)=C\N(C)C`, the growth inhibition was -12.7%.
Take `Cc1cccc(OCC(O)CN(Cc2ccsc2)c2ccccn2)c1` (stereo not given): the growth inhibition is 16.4%.
Take `COc1ccc(C(=O)C(c2ccc(OC)cc2)C2(O)C(=O)Nc3ccc([N+](=O)[O-])cc32)cc1` (stereo not given): the growth inhibition is 1.95%.
Consider `CC12CCC(C1)C(C)(C)/C2=N\O` (stereo not given), for which the growth inhibition is -13.8%.
With `COC(=O)C1C(=O)CC2CCCCC21` (stereo not given), the growth inhibition was -19.6%.
For the compound `CCSC1OC(C(COC(C)=O)OC(C)=O)C(OC(C)=O)C1NC(=O)OCc1ccccc1` (stereo not given), the growth inhibition was 5.75%.
As for `O=C(O)/C=C/C=C/c1ccc(Cl)cc1`, the growth inhibition was 23.4%.
In the case of `COC1(C)CNCC(C)(C)NC(=O)C(C)(OC)CNCC(C)(C)NC1=O` (stereo not given), the growth inhibition was 2.1%.
As to `[N-]=[N+]=CC(=O)C1OC1c1ccc(Br)cc1` (stereo not given), the growth inhibition is 15.3%.
Still for that read-out and setting: in the case of `CCOC(CSc1cc(C)c2ccccc2n1)OCC` it was -0.05%; in that of `NNC(=O)C(=O)N/N=C1/CCCC1C(=O)CCC(=O)Nc1ccc(Cl)cc1` (stereo not given), -14.2%; in that of `C/C(=N/O)C1c2ccccc2Cc2ccccc21`, -11.8%.
Turning to `Cc1cc(=O)c2cc(Br)cc(Br)c2[nH]1`, the growth inhibition is -13.8%.
As to `N#CCCN(Cc1ccccc1)CN1C(=O)c2ccccc2C1=O`, the growth inhibition was 5.5%.
For `CNCCCCCNC`, the growth inhibition was -10.6%.
On to `O=C1c2ccccc2C(=O)c2c1oc1c2ccc2ccccc21`, for which the growth inhibition was 7%.
For `CCC1(C)CC(=O)N(C/C=C(\C)CCC(=O)O)C(=O)C1`, the growth inhibition is 4.5%.
For `O=c1[nH]ncc2ccc([N+](=O)[O-])cc12`, the growth inhibition is 7.9%.
As for `O=C(O)c1ccccc1P(=O)(O)c1ccccc1`, the growth inhibition is -10.3%.
On the same count and under the same terms, in the case of `CC(CO)(CO)N1C(=O)c2cccc3cc([N+](=O)[O-])cc(c23)C1=O` it was 29.1%.
In the case of `CCCCC(CC)CSCCOC(C)OCCSCC(CC)CCCC` (stereo not given), the growth inhibition is 2.25%.
As for `CC(C)CCC[C@@H](C)[C@H]1CC[C@H]2[C@@H]3CC=C4C[C@@H](OC(=O)c5cccc6c(=O)c7ccccc7[nH]c56)CC[C@]4(C)[C@H]3CC[C@]12C`, the growth inhibition is 16.1%.
Turning to `[Mn+2].[NH-]CC(=O)NC(Cc1ccccc1)C(=O)O.[NH-]CC(=O)NC(Cc1ccccc1)C(=O)O` (stereo not given), the growth inhibition was -11.3%.
Turning to `O=C(C/C(=N\NC(=O)C[n+]1ccccc1)C(=O)Nc1nc2ccc([N+](=O)[O-])cc2s1)CC(c1ccccc1)c1c(O)c2ccccc2oc1=O` (stereo not given), the growth inhibition is -15%.
For the compound `C1CCC(C2CCCC[N-]2)[N-]C1.C1CCC(C2CCCC[N-]2)[N-]C1.O=C(O)C(=O)O.[Ru+4]` (stereo not given), the growth inhibition was 9.4%.
Consider `COc1cccc(/S(C)=N/S(=O)(=O)c2ccc(C)cc2)c1` (stereo not given), for which the growth inhibition was -7.15%.
As for `N#CCc1nc(-c2cc3ccccc3oc2=O)cs1`, the growth inhibition was 16.3%.
On to `CC(=O)C1CC=C(C)CC1` (stereo not given), for which the growth inhibition is -9.55%.
Consider `CCS(=O)(=O)C(S(C)(=O)=O)S(=O)(=O)C(C)C` (stereo not given), for which the growth inhibition is 31.6%.
On the same count and under the same terms, in the case of `CCC(C)C(=O)/C=C/c1ccccc1` (stereo not given) it was -6.15%; in that of `O=C1CCCCC1C(O)(C(F)(F)F)C(F)(F)Cl` (stereo not given), -28.9%; in that of `O=C(O)c1ccc(-c2nn[nH]n2)cc1`, -10.1%.
Turning to `Cc1c(C(=O)CC(=O)C(=O)NC2C3CC4CC(C3)CC2C4)[n+](=O)c2ccccc2n1[O-]` (stereo not given), the growth inhibition was 0.8%.
For `Cc1nc(N)nc(C)c1N=Nc1ccc(Cl)cc1Cl`, the growth inhibition is 6.8%.
For the compound `c1ccc(C2=NC3CCCCC3S2)cc1` (stereo not given), the growth inhibition was -10.6%.

The values are drawn from PubChem BioAssay (NCI).
